Data reported in PubChem BioAssay (NCI).
The panel holds about 83,000 compounds, 20% with a hit somewhere; the sample as a whole holds those more often.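 Results are percent growth after 48 hours of single-concentration exposure. 100 means growth as in untreated cells, lower positive values show inhibition; negative values down to -100 show cell death.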 Values without a mark were called inactive. Active and inactive are the calls of the source. How the source made its calls: active means growth percent below 10; inactive means the rest.

Tests used:
Experiment in all cases: NCI-60 one-dose screen, 48 h (100 = growth as untreated, 0 = no growth, -100 = all killed)
Conditions in all cases: 10 µM unless noted
SK-MEL-2 melanoma = test system: SK-MEL-2 melanoma
EKVX NSCLC = test system: EKVX NSCLC
SN12C renal = test system: SN12C renal
UO-31 renal = test system: UO-31 renal
TK-10 renal = test system: TK-10 renal
ACHN renal = test system: ACHN renal
CAKI-1 renal = test system: CAKI-1 renal
A498 renal = test system: A498 renal
CCRF-CEM leukemia = test system: CCRF-CEM leukemia
MOLT-4 leukemia = test system: MOLT-4 leukemia
SR leukemia = test system: SR leukemia
RPMI-8226 leukemia = test system: RPMI-8226 leukemia
OVCAR-8 ovarian = test system: OVCAR-8 ovarian
OVCAR-5 ovarian = test system: OVCAR-5 ovarian
OVCAR-4 ovarian = test system: OVCAR-4 ovarian
SK-OV-3 ovarian = test system: SK-OV-3 ovarian
IGROV1 ovarian = test system: IGROV1 ovarian
OVCAR-3 ovarian = test system: OVCAR-3 ovarian
NCI/ADR-RES ovarian = test system: NCI/ADR-RES ovarian
HS 578T breast = test system: HS 578T breast

Row | Structure (SMILES) | growth (SK-MEL-2 melanoma) | growth (EKVX NSCLC) | growth (SN12C renal) | growth (UO-31 renal) | growth (TK-10 renal) | growth (ACHN renal) | growth (CAKI-1 renal) | growth (A498 renal) | growth (CCRF-CEM leukemia) | growth (MOLT-4 leukemia) | growth (SR leukemia) | growth (RPMI-8226 leukemia) | growth (OVCAR-8 ovarian) | growth (OVCAR-5 ovarian) | growth (OVCAR-4 ovarian) | growth (SK-OV-3 ovarian) | growth (IGROV1 ovarian) | growth (OVCAR-3 ovarian) | growth (NCI/ADR-RES ovarian) | growth (HS 578T breast)
1 | COc1ccc(C(=O)Cn2c(C(=O)c3ccc(Cl)cc3)nc3ccccc32)cc1 | 73.4% | 90.9% | 65.1% | 54.7% | 99.6% | 65.5% | 63.5% | 77.9% | 39.2% | 48.5% | 26.9% | 13% | 69.9% | 90.4% | 62.4% | 98.8% | 39.7% | 52% | 35.9% | –
2 | C=C(C)[C@@H]1CCC[C@]2(C(=O)N3CCN(C)CC3)CC[C@]3(C)[C@@H](CC[C@@H]4[C@@]5(C)CC/C(=N\NC(=O)c6ccncc6)C(C)(C)[C@@H]5CC[C@]43C)[C@@H]12 | 106% | 111% | 80.1% | 73.4% | 116% | 88.3% | 80.7% | 119% | 25.9% | 55.9% | 7.99% (active) | 78.2% | 96.7% | 80.1% | 91.5% | 109% | 82.7% | 95.5% | 99.3% | 103%
3 | CCN1C(=O)N(CC)C2C1NN=c1s/c(=C\c3ccc[nH]3)c(=O)n12 (stereo not given) | 23.4% | 47.4% | 39.2% | 39.2% | 61.6% | 42.3% | 27.5% | -4.45% (active) | 4.06% (active) | 20.4% | 16.3% | 15.5% | 11.2% | 22.2% | 50.6% | 27.1% | 28.8% | -25.3% (active) | 8.11% (active) | 7.95% (active)
4 | Cc1ccc(C=C2C(=O)NC(=O)NC2=O)cc1 | 104% | 101% | 99.2% | 89.9% | 97.8% | 110% | 100% | 105% | 103% | 95.1% | 96.9% | 103% | 100% | 107% | 110% | 105% | 104% | 105% | 102% | –
5 | CCOC(=O)c1ccccc1-c1c2ccc(=[N+](C)C)cc-2oc2cc(N(C)C)ccc12 | 4.77% (active) | 34.5% | 7.33% (active) | 52.1% | 32% | 6.36% (active) | -26.9% (active) | 0.621% (active) | 30.3% | 31.5% | 21.9% | 13.8% | 2.69% (active) | 4.53% (active) | 17.9% | -2.61% (active) | 18.4% | 11.1% | 102% | 26.1%
6 | O=C(N/N=C\c1cccc([N+](=O)[O-])c1)N/N=C/c1cccc([N+](=O)[O-])c1 | 108% | 98% | 96.8% | 86.8% | 117% | 98.6% | 95.8% | 82.3% | 98.7% | 106% | 109% | 97.1% | 101% | 114% | 105% | 101% | 107% | 112% | 106% | –
7 | CC(=O)OC(c1ccccc1)C1CCOC1=O (stereo not given) | 96.5% | 78.8% | 102% | -82.3% (active) | 92.4% | 96.5% | 75.2% | 98.7% | 109% | 82.8% | 122% | 111% | 104% | 86.8% | 88.3% | 106% | 102% | 102% | 97% | 111%
8 | COc1ccc(C2=NN(C(C)=O)C(c3cn(-c4ccccc4)nc3-c3ccc(Cl)cc3)C2)cc1 (stereo not given) | 63.7% | 41.3% | 32.8% | 38.5% | 12.1% | 8.45% (active) | 28% | 80.2% | 24% | 43.6% | 10.7% | 37.3% | 17.1% | 68.1% | -23.5% (active) | 38.1% | 54.1% | -42.6% (active) | 15.3% | 26.2%
9 | CN1CCN(c2ccc3nc4c(nc3c2C(F)(F)F)C(=O)c2ncccc2C4=O)CC1 | -34.5% (active) | 5.13% (active) | -95.4% (active) | -19.1% (active) | 80.3% | -44.2% (active) | 33.1% | -21.1% (active) | 5.71% (active) | -36.4% (active) | -27.2% (active) | 27.6% | -10.9% (active) | -90.4% (active) | -91.1% (active) | 29.7% | -32.6% (active) | -27.9% (active) | 10.1% | -16% (active)
10 | O=C1/C=C/[C@@H](O)[C@@H]2C[C@@H](O)C[C@H]2/C=C/CCC[C@H](CCO)O1 | -20.3% (active) | 9.95% (active) | 10.5% | 18.1% | -30.4% (active) | 5.87% (active) | 1.05% (active) | -33.3% (active) | 18.8% | 15.1% | 9.21% (active) | 14.7% | 11% | 16.1% | 27.8% | 30.8% | 17.9% | -46.9% (active) | 5.98% (active) | 29.4%
11 | CSc1nc(C)c([N+](=O)[O-])c(N)n1 | 109% | 102% | 99.1% | 98% | 89.4% | 112% | 98.4% | 101% | 62.5% | 93.4% | 96.3% | 78.4% | 100% | 118% | 104% | 85.1% | 110% | 114% | 102% | 104%
12 | CCOC(=O)C(=Cc1ccc(-c2ccccc2)cc1)C(=O)OCC | 51.8% | 95% | 67.3% | 55.4% | 66% | 34% | 85.6% | 108% | 1.19% (active) | -3.57% (active) | 4.01% (active) | -3.52% (active) | 19.7% | 71% | 75.5% | 95.6% | 50.5% | 52.8% | 19.6% | –
13 | CC(=O)O[C@H]1C[C@@H]2C(C)(C)C(=O)CC[C@@]2(C)c2ccc(C(C)C)cc21 | 109% | 99.3% | 107% | 91.8% | 97.2% | 107% | 89.6% | 100% | 108% | 108% | 105% | 108% | 101% | 119% | 104% | 109% | 101% | 102% | 108% | –
14 | CN(C)c1ccc(/C=C(\C#N)c2cc3ccccc3[nH]2)cc1 | 27.3% | 42.2% | 29% | 37.8% | 49.2% | 46.2% | 31.5% | 14.4% | 9.57% (active) | 38.4% | 20% | 6.48% (active) | 26% | 44.9% | 55.7% | 26.5% | 50% | 8.37% (active) | 10.8% | 1.2% (active)
